Screening results from PubChem BioAssay.
An excerpt weighted towards active compounds, which were near 3.4% of everything screened.
proKLK7 act: activators of human kallikrein-7 zymogen; purified proKLK7, EDANS-DABCYL substrate fluorescence; 100% is mature enzyme control, 0% vehicle; P49862; activation, % at 7 µM; actives 0.9% (n = 370,000);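 active means activation above the mean of all tested compounds plus 3 SD, computed per campaign excluding outliers beyond control limits, cut at about 13% in these data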
Target sequence (P49862 whole entry, looked up): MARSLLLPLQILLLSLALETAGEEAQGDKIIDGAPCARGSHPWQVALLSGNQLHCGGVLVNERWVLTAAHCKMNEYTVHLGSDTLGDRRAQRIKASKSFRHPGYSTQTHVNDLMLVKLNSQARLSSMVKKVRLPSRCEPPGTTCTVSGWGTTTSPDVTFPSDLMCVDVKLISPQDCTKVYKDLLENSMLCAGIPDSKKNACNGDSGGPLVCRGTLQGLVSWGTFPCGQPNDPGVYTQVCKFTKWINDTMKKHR
ADAM10 inh: ADAM10 inhibition, QFRET primary screen | actives 0.62% (n = 370,000) | inhibition, % at 7 µM | recombinant ADAM10, EDANS/DABCYL FRET peptide cleavage, 3 h;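 active means inhibition above a per-campaign cutoff equal to the mean of compounds falling between control-based bounds plus 3 SD, cut at about 20% in these data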;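 further: 0% = DMSO wells while the 100% control is not disclosed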
PLCg1 inh: PLC-gamma1 (human) inhibition, primary screen; purified PLC-gamma1, fluorogenic substrate, fluorescence; inhibition, % at 12.2 µM; actives 0.84% (n = 370,000); AID 720700; in the data active means inhibition above about 9.5%
ADAM17 inh: ADAM17 inhibition, QFRET primary screen | AID 720648 | recombinant ADAM17, EDANS/DABCYL FRET peptide cleavage | inhibition, % at 6.95 µM | P78536 | actives 0.83% (n = 370,000);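 active means inhibition above the mean of compounds lying between control limits plus 3 SD, set per campaign, cut at about 8.5% in these data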;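 further: 0% = DMSO-only wells as the low control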
sPLA2-III inh: Inhibits HGIII-sPLA2 liposome hydrolysis, primary screen; Q9NZ20; QFRET BODIPY PC-A2 liposome hydrolysis, fluorescence; inhibition, % at 12.2 µM; actives 0.56% (n = 370,000); AID 743126;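 active means inhibition above mean plus 3 SD of compounds lying within the high and low control bounds, cut at about 19% in these data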;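 further: 0% = median of test compound wells and 100% = no enzyme DMSO wells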
PLCb3 inh: inhibitors of human phospholipase C beta3; inhibition, % at 12.2 µM; actives 0.18% (n = 370,000); AID 720704; Purified PLC-beta3, fluorogenic substrate, fluorescence; in the data active means inhibition above about 11%;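 further: 0% = median of compound wells on plate and 100% = full blocker control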
proKLK7 act conf: proKLK7 activation, confirmation; shares compounds with proKLK7 act; actives 68% (n = 3,200); purified proKLK7, EDANS-DABCYL substrate fluorescence; scaled: vehicle 0, mature enzyme 100; activation, % at 7 µM;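 active means activation, as change over the incubation, above the mean of all tested compounds plus 3 SD, cut at about 13% in these data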
EDANS-DABCYL int: fluorescence interference counter-screen for KLK7 activators. shares compounds with proKLK7 act. EDANS-DABCYL substrate fluorescence interference, no enzyme, 4 h; solvent 0%, active enzyme control 100%. activation, % at 7 µM. actives 80% (n = 3,200);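 active means activation above the all-compound mean plus 3 SD, ignoring values outside control-based bounds, cut at about 4.8% in these data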;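 further: value is the 4 h activation minus the activation read at time zero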
K7 EDANS ctr: EDANS fluorescence interference in dose response, no enzyme; shares compounds with proKLK7 act; EDANS-DABCYL peptide fluorescence interference; EC50, µM; actives 20% (n = 250); AID 720493;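 active means compounds that raise the fluorescence signal in this interference counterscreen, with EC50 at or below 10 µM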;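 further: intact quenched peptide substrate alone read at 355 nm excitation and 520 nm emission; signal is fluorescence gain from T0 to T4 after four hours at room temperature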
* = called active by the depositor; i = inactive; nt = no result given.

SMILES	proKLK7 act	ADAM10 inh	PLCg1 inh	ADAM17 inh	sPLA2-III inh	PLCb3 inh	proKLK7 act conf	EDANS-DABCYL int	others
CCOC(=O)c1cc2c(=O)n3cccc(C)c3nc2n(CCCOC)c1=NC(=O)c1cccnc1	9.2	i	-331.1	i	3.8	-388.9	nt	nt
Cc1cc(C(=O)N2CCCC(CO)(Cc3ccc(F)cc3)C2)c(C)o1 (stereo not drawn)	0.1	-7.1	5.3	-3.1	-6.6	-4.8	nt	nt
Cc1ccc(N2C=Nc3ccc(C)c4nc(C)cc2c34)cc1	49.5*	-474.5	i	-147.5	3.5	i	-19.6	-21.3
Cc1cccc(NC(=S)NC(C)C(c2cccs2)N2CCN(C)CC2)c1C (stereo not drawn)	0.7	0.3	-0.2	-0.8	5.7	-5.9	nt	nt
COc1ccccc1NC(=O)c1ccc2c(=O)n3c(nc2c1)CCC3	0.2	0.2	2.4	-4.4	10.4	-3.5	nt	nt
O=C1NC(c2ccc(Cl)cc2)Nc2ccccc21 (stereo not drawn)	2.5	-81.4	-25.0	-26.6	0.2	-33.3	nt	nt
COC(=O)CSc1nc2ccccn2c(=O)c1C=O	58.7*	-92.2	-14.4	-29.6	2.8	-18.6	77.3*	69.3*
COc1ccccc1CC(=O)Nc1ccc(NC(=O)c2cccs2)cc1	52.0*	0.8	0.1	0.3	-5.5	-4.5	72.5*	59.5*	K7 EDANS ctr=8.18*
COc1ccc(-c2cc(=O)c3ccccc3[nH]2)cc1	-0.1	-80.2	-6.9	-19.2	0.4	-16.1	nt	nt
C#CCOCCOCCOCCNc1nc(N2CCN(C(=O)[C@H](CCCCN)n3cc([C@@H](N)CC(C)C)nn3)CC2)nc(N2CCN(C(=O)[C@H](Cc3cc4ccccc4[nH]3)n3cc([C@@H](N)CC(C)C)nn3)CC2)n1	nt	-94.1	7.4	-23.3	-41.0	2.9	nt	nt
CC(=O)Nc1ccc(S(=O)(=O)Nc2nc3ccccc3nc2-n2ccc(=NC(=O)c3ccc(F)cc3)cc2)cc1	81.2*	-15.8	-59.5	-8.3	-18.9	-79.6	95.5*	87.3*
COc1ccc(C(=O)NCC(=O)OCC(=O)c2ccc(Cl)cc2)cc1OC	0.6	-3.1	-0.7	-4.0	0.9	-6.3	nt	nt
COc1ccc(NC(=O)COc2ccc(/C=C/c3cc[n+](C)cc3)cc2OC)cc1	30.6*	-56.1	i	-19.7	4.0	i	63.7*	67.8*
Cc1ccc(NC(=O)COC(=O)CN2C(=O)C3CCCCC3C2=O)cc1S(=O)(=O)N1CCOCC1 (stereo not drawn)	-0.4	-7.5	2.3	0.1	5.7	-2.5	nt	nt
N#CC1=C(N)Oc2cc(O)c(Cl)cc2C1c1ccccc1F (stereo not drawn)	15.8*	-218.4	i	-86.3	-13.6	i	-3.4	1.0
COc1ccc2[nH]c3c(=S)nc[nH]c3c2c1	20.7*	-107.9	-163.8	-37.4	7.3	-186.1	0.1	0.8
Cc1c2cccn2cc[n+]1C	17.6*	-408.2	-362.0	-126.1	2.7	i	31.9*	26.8*
COc1ccc(Sc2cccc(Cl)c2)c(C(=O)O)c1	-0.1	-2.5	-2.1	-5.3	-2.7	-7.7	nt	nt
C[C@@H]1C(c2ccccc2)=NN(c2ccc(Br)cc2)[C@H]1C(=O)N1CCOC1=O	57.3*	-353.3	-205.8	-92.0	-1.3	-315.2	-158.9	-146.7
O=C(Nc1ccccc1)OC1CC2CC1[C@H]1CCCCN1[C@H]2Cc1ccccc1 (stereo partly drawn)	0.0	-3.6	0.0	1.5	-5.5	0.3	nt	nt
Cc1ccc2nc(-c3ccc(NC(=O)CSc4nnc(Cc5cccs5)n4C)cc3)sc2c1	149.4*	i	-179.7	i	-17.5	-228.9	157.3*	86.4*
O=C(N[C@H](Cc1ccccc1)C(=O)NCCN1CCOCC1)[C@H]1O[C@@H](n2ccc(=O)[nH]c2=O)[C@H](O)[C@@H]1O	0.5	-7.5	0.4	-3.7	1.0	1.6	nt	nt
COCCN(C(=O)Cc1cccs1)C(C(=O)NCc1ccc(OC)cc1)c1ccc(OC)cc1 (stereo not drawn)	0.6	-2.0	-6.4	0.0	-6.9	-5.3	nt	nt
Cc1sc(-c2ccncc2)nc1OC(=O)c1ccc(F)cc1F	13.6*	-4.2	-149.0	0.9	-1.2	-160.0	12.8*	10.6*	K7 EDANS ctr=i
Cc1cc(NCCCO)n2c(nc3ccccc32)c1C#N	14.8*	i	-231.3	-202.9	6.0	-257.0	50.6*	70.0*
SMILES	proKLK7 act	ADAM10 inh	PLCg1 inh	ADAM17 inh	sPLA2-III inh	PLCb3 inh	proKLK7 act conf	EDANS-DABCYL int	others
CCN(Cc1ccccc1)C(=O)COC(=O)c1c(C)nsc1NC	0.1	1.3	1.1	-3.0	-4.0	-4.9	nt	nt
CC[C@@H]1C(c2ccc(F)cc2)=NN(c2ccccc2)[C@H]1C(=O)N1CCOC1=O	81.0*	-90.3	-74.2	-22.6	3.6	-91.9	64.4*	53.7*	K7 EDANS ctr=7.35*
Cc1ccc(C2NC(=O)c3ccccc3N2)c(C)c1 (stereo not drawn)	32.0*	i	i	i	13.4	i	28.7*	26.2*
CCN1CCSc2ccc(C(=O)NCc3ccccc3F)cc21	30.7*	i	i	i	0.9	i	50.0*	-25.9	K7 EDANS ctr=>69.5
S=C(NCc1cccnc1)Nc1ccc(Cl)c(Cl)c1	-0.6	18.3	1.2	6.3	-40.8	7.8	nt	nt
CCC(Oc1ccccc1OC)C(=O)Nc1ccc2c(c1)OCO2 (stereo not drawn)	-0.4	-1.8	-1.8	-0.5	-0.6	-6.7	nt	nt
CCOc1ccc(-c2cc(C(=O)NCCCN3CCOCC3)c3ccccc3n2)cc1	18.4*	i	i	-210.3	-1.8	i	6.1	9.6*
COC(=O)[C@]12C[C@H](CC(=O)NCc3cccs3)C(=O)N(CCc3ccc(OC)c(OC)c3)C1=C[C@H](C(C)(C)C)O[C@@H]2C	-0.5	14.6	1.7	3.1	-12.3	3.6	nt	nt
CCN(C(=O)COC(=O)c1ccccc1NCCO)C1CCS(=O)(=O)C1 (stereo not drawn)	25.5*	i	i	i	1.4	i	32.0*	35.3*
CCOC(=O)N1CCC(NC(=O)c2cc(S(=O)(=O)NCCc3ccccc3)ccc2F)CC1	0.2	-6.1	4.6	3.2	-4.9	2.0	nt	nt
CCCC1CCC2(CC1)CCC2OC(=S)NCc1cccc(OC)c1 (stereo not drawn)	nt	3.4	-2.8	-1.4	-12.6	-3.6	nt	nt
Clc1cccc(Cl)c1CON/C=N/c1ncnc2sccc12	0.1	5.4	0.2	3.3	7.8	10.5	nt	nt
Cc1ccc2nc3ccc(N4CCN(C)CC4)nn3c(=O)c2c1	39.6*	-227.5	-472.5	-76.1	3.2	i	12.1	12.9*
CCCn1c(C(C)NS(=O)(=O)c2ccccc2)n[nH]c1=S (stereo not drawn)	-0.4	0.0	0.5	-1.0	15.6	-11.6	nt	nt
O=C(/C=C/Nc1ccc(Br)cc1F)c1ccco1	0.3	-1.2	-11.0	-0.2	-3.2	-9.9	nt	nt
